From PubChem BioAssay (NCI) come the findings set out here.

Each structure is given as a SMILES string. “And” between values parts separate entries of the source, which are not always exact repeats. Identical values can stand only once. About 83,000 compounds went through this panel and 20% of them were active in at least one assay; those are over-represented in the sample as a whole.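 The endpoint reported here, percent growth, reads 100 for growth as untreated, 0 for no net growth and -100 for all cells dead.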 Unmarked numbers belong to inactive results. The source made the active and inactive calls. The calls were made as follows: active = growth percent below 10; inactive = the rest.

This experiment deals with DU-145 prostate. Nature of the experiment: NCI-60 one-dose screen, 48 h (100 = growth as untreated, 0 = no growth, -100 = all killed). Particulars: 10 µM unless noted.
For the molecule `COc1ccc(NC2=C(I)C(=O)C(C)=C(C)C2=O)cc1`, the growth was 86.2%.
With `CC(=O)Nc1cccc(-n2c(COc3ccc(Br)cc3)nc3ccccc32)c1` the figure was 106% and 89.7%; with `CCCSc1nnc(-c2sc3nc4ccccc4n3c2C)o1`, 103%; with `COc1cc(/C=N/NC(=O)c2ccc(OCc3nc4ccc(C)cc4[nH]3)cc2)cc(OC)c1OC`, 62.2%.
With `COc1cc(CNC(=O)C[C@H](C)CCC=C(C)C)ccc1OCc1cn(-c2ccccc2Cl)nn1` the figure was 90.1%; with `Cc1ccc(C(=O)Nc2cc(-n3ccnc3)cc(C(F)(F)F)c2)cc1-n1cc(-c2cnc3cccnn23)nn1`, 111%; with `O=C(Nc1ccc(Cl)c(C(F)(F)F)c1)N1CCN(c2cc(-c3cn(-c4ccccc4)nc3-c3cccc(O)c3)ccn2)CC1`, 22.5%.
With `FC(F)(F)CN1CCN(CCn2c(C(F)(F)F)cc3c(Cl)ncnc32)CC1` the figure was 30.9%.
`Nc1nnc(-c2cncc(Br)c2)c(-c2c[nH]c3ccc(Br)cc23)n1`: the growth is 85.9%.
Regarding `Nc1cc(-c2c[nH]c3ccc(Cl)cc23)nc2cc(-c3c[nH]c4ccccc34)nn12`, the growth is 8.69% (active).
In the case of `CN(C)CCOc1ccc(C(=O)C2[C@H](c3ccc(Cl)cc3)[C@@H](c3ccccc3)NC23C(=O)Nc2ccc(Cl)cc23)cc1` (stereo partly specified), the growth is -80.3% (active).
With `O=C(NNC(=S)NC(=O)c1ccccc1)c1ccc(OCc2nc3ccc(Cl)cc3[nH]2)cc1` the figure was 26.3%; with `O=C(c1ccc(Cl)cc1)C1[C@H](c2ccccc2Cl)[C@@H](c2ccccc2)NC12C(=O)Nc1ccc(Br)cc12` (stereo partly specified), -34.7% (active).
With `COc1ccc(CCC2NCCc3c(Br)c4c(c(OC)c32)OCO4)cc1` (stereo unspecified) the figure was 33.8%; with `O=C(Nc1ccc(Br)cc1)Nc1ccc(-c2ccc3c(c2)NC(=O)/C3=C\c2ccc[nH]2)cc1`, 27.9%; with `O=C(Nc1ccc(S(=O)(=O)N2CCCCC2)cc1)C(Cl)Cl`, 104%.
With `O=C(N/N=C/c1ccc(Br)o1)c1[nH]c2ccc(Br)cc2c1-c1ccccc1` the figure was -44.6% (active); with `COc1cc(/C=C/C(=O)c2ccc(S(=O)(=O)NCCNc3nc(N(C)C)nc(N4CCOCC4)n3)cc2)cc(OC)c1OC`, 13.8%; with `CCCCNC(=S)Nc1ccc(OCc2nc3ccc(Cl)cc3[nH]2)cc1`, 26.3%.
On to `COc1ccc(-c2cc(C(=O)N=Nc3c(O)[nH]c4ccc(Cl)cc34)c3ccccc3n2)cc1OC`, for which the growth was 126%.
With `NS(=O)(=O)c1cccc(Nc2nc(SCC(=O)c3ccc(F)cc3)nc3ccccc23)c1` the figure was 9.74% (active).
With `COc1ccc2[nH]c(O)c(N=Nc3nc(-c4ccccc4)cs3)c2c1` the figure was 34.6%; with `COc1ccc(OC)c(Cn2cc(C#N)c(N)c2C(=O)c2ccc(Br)cc2)c1`, 79.1%; with `CC1=C(C)C(=O)C(N2CCSCC2)=CC1=O`, 107%.
With `N#Cc1c(-c2ccc(F)cc2)nc(SCc2ccc(F)cc2)nc1N1CCNCC1` the figure was -3.44% (active).
With `COc1ccc2[nH]cc(-c3cc4nc(-c5cn(C)c6ncccc56)cc(N)n4n3)c2c1`, the growth is 9.07% (active).
With `O=C1Nc2ccccc2/C1=C\c1ccc(OCC(=O)c2ccc(Br)cc2)cc1` the figure was 85.6%; with `Nc1nn2c(-c3cc4ccccc4oc3=O)ccnc2c1N=Nc1ccccc1`, 90.6%; with `O=c1c(-c2nc(-c3ccccc3)c(-c3ccccc3)[nH]2)coc2ccc(F)cc12`, 46.1%.
With `Cc1ccccc1Nc1nnc(-c2c[nH]c3ccccc23)o1` the figure was 26.4%; with `O=CNc1cccc(-n2cnc3cc(-c4ccc(O)cc4)ccc32)c1`, 43.7%.
Take `CC1(C)CC(=O)C2=C(C1)OC(N)=C(c1nc3ccccc3[nH]1)C2c1ccc(Cl)cc1` (stereo unspecified): the growth was 74% and 99.8%.
As to `CN1C(=O)/C(=C\C(=O)c2cc3ccccc3oc2=O)c2ccccc21`, the growth is 71.1%.
With `Cc1ccc(C2CC(c3ccc(NC(=S)Nc4ccccc4)cc3)=NN2c2ccc(S(N)(=O)=O)cc2)cc1` (stereo unspecified) the figure was 19.7%; with `COc1cc(CNC(=O)[C@]23CCC(C)(C)CC2C2=CCC4[C@@]5(C)CCC(OC(C)=O)C(C)(C)C5CC[C@@]4(C)[C@]2(C)CC3)ccc1OCc1cn(-c2ccc(Cl)cc2Cl)nn1` (stereo partly specified), 116%; with `Nc1ccc(-c2ccc3ncnc(N4CCc5cc(F)c(Cl)cc54)c3c2)cn1`, 5.3% (active).
